# Measurements published in the supplement of paper PMC13380429.
# System: Vero E6 infected with SARS-CoV-2
# Experiment: SARS-CoV-2 infection rate relative to infected DMSO; higher = more infection, active = 60 or less
# Conditions: 24 h
row,SMILES,SARS-CoV-2 infection rate
1,CC(=O)Nc1ccc(C(=O)O)cc1 [acedoben] (10 µM),102% (inactive)
2,CCO[C@@H](Cc1ccc(OCCn2c(C)ccc2-c2ccc(SC)cc2)cc1)C(=O)O [saroglitazar] (10 µM),92% (inactive)
3,C[C@@H](NC(=O)[C@@H](N)Cc1ccc(O)cc1)C(=O)NCC(=O)N(C)[C@@H](Cc1ccccc1)C(=O)N[C@H](CO)CC[S+](C)[O-] (some centres not stated) (10 µM),112% (inactive)
4,Fc1cc(F)c2c(c1)[C@H]1C=CC[C@H]1C(c1cccnc1)N2 (some centres not stated) [Golgicide A] (0.833333 µM),104% (inactive)
5,Cc1c(-c2ccc(O)cc2)n(Cc2ccc(OCCN3CCCCCC3)cc2)c2ccc(O)cc12 [bazedoxifene] (0.833333 µM),101% (inactive)
6,N#C/C(=C\c1ccc(O)c(O)c1)C(=O)NCc1ccccc1 (10 µM),98% (inactive)
7,CN(C)CCCNC(=O)c1ccc(-c2cc(O)c3ncccc3c2)cc1 (0.833333 µM),108% (inactive)
8,COc1ccc(Nc2ccn(-c3ccccc3)n2)cc1 (10 µM),87.5% (inactive)
9,C=CCN1CC[C@]23c4c5ccc(O)c4O[C@H]2C(=O)CC[C@@]3(O)[C@H]1C5 (10 µM),114% (inactive)
10,CC(CCc1ccc(O)cc1)NCC(O)c1ccc(O)cc1 (configuration not stated) [ractopamine] (10 µM),111% (inactive)
11,Cn1cc(/C=C2\C(=O)Nc3cccnc32)c2ccccc21 (10 µM),92.5% (inactive)
12,CCCCC/C=C\C/C=C\CCCCCCCC(=O)NCCCC(=O)O [GABA-linoleamide] (10 µM),97.5% (inactive)
13,Oc1ccc([C@@H]2Oc3ccc(O)cc3[C@@H]3CCC[C@@H]32)cc1 [erteberel] (10 µM),113% (inactive)
14,O=c1oc2ccccc2c(O)c1Cc1c(O)c2ccccc2oc1=O [dicoumarol] (10 µM),108% (inactive)
15,O=C(O)c1cc(O)c2c(c1)C(=O)c1cccc(O)c1C2=O [rhein] (10 µM),99.5% (inactive)
16,CNCc1ccc(-c2cc(-c3nc(-c4ccc(S(=O)(=O)C(C)C)cc4)cnc3N)on2)cc1 (0.833333 µM),52% (active)

row,SMILES,SARS-CoV-2 infection rate
1,Clc1ccc(C(Cn2ccnc2)OCc2csc3c(Cl)cccc23)c(Cl)c1 (configuration not stated) [sertaconazole] (10 µM),104% (inactive)
2,CC[C@H](C)[C@H](N)C(=O)O [isoleucine] (10 µM),106% (inactive)
3,O=c1ncn2nc(Sc3ccc(F)cc3F)ccc2c1-c1c(Cl)cccc1Cl (10 µM),108% (inactive)
4,O=C(NO)c1ccc(O)c(O)c1 [didox] (10 µM),96% (inactive)
5,Nc1nnc(Sc2ncc([N+](=O)[O-])s2)s1 (0.833333 µM),90.5% (inactive)
6,CCC(=O)N1CCOc2c(cc(-c3ccc(OC)c(OC)c3)cc2OC[C@H]2CCCN(C)C2)C1 (0.833333 µM),98.5% (inactive)
7,Cc1ccc(NC(=O)c2cccc(C(C)(C)C#N)c2)cc1Nc1ccc2ncn(C)c(=O)c2c1 (0.833333 µM),93.5% (inactive)
8,C[C@]12CC[C@@H]3c4ccc(OC(=O)c5ccccc5)cc4CC[C@H]3[C@@H]1CC[C@@H]2O [estradiol-benzoate] (10 µM),111% (inactive)
9,C[C@H](CS)C(=O)N1CCC[C@H]1C(=O)O [captopril] (10 µM),104% (inactive)
10,C[N@+]1(CC2CC2)CC[C@]23c4c5ccc(O)c4O[C@H]2C(=O)CC[C@@]3(O)[C@H]1C5 [methylnaltrexone] (10 µM),118% (inactive)
11,CS(=O)(=O)Nc1ccc(-c2coc3cc(OCc4cccc(C(=O)O)c4)ccc3c2=O)cc1 (10 µM),97% (inactive)
12,C[C@](O)(COc1ccc(C#N)cc1)C(=O)Nc1ccc(C#N)c(C(F)(F)F)c1 [ostarine] (10 µM),112% (inactive)
13,CN(C)[C@@H]1CCc2[nH]c3ccc(NC(=O)c4ccc(F)cc4)cc3c2C1 (10 µM),70.5% (inactive)
14,N#C/C(=C\c1ccc(O)c(O)c1)C(=O)NCCCCc1ccccc1 (0.833333 µM),89.5% (inactive)
15,CCCCCCCCCCCCCCCCCCCCCCCCCCCCO [1-octacosanol] (10 µM),100% (inactive)
16,Cc1cc(C)c(Nc2ccnc(Nc3ccc(C#N)cc3)n2)c(C)c1 [dapivirine] (0.833333 µM),114% (inactive)
